According to PubChem BioAssay AID1259400 (National Center for Advancing Translational Sciences (NCATS), 2018):
About 2,100 (0.6%) of roughly 350,000 compounds were called active. Roughly 1% stayed inconclusive and do not appear here.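 How the source made its calls: active means activity change of -60% or lower, but not beyond a set lower limit; inconclusive means change between -60% and -40%, or beyond the set limit; inactive means change above -40%.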 The sample as a whole holds a higher share of actives than the screen did.

molecular target: Relaxin receptor 1 (Homo sapiens) (UniProt Q9HBX9); assay: qHTS Assay for Antagonists of the Relaxin Receptor RXFP1; conditions: HEK293-RXFP1, relaxin-stimulated cAMP HTRF, 30 min; at 57.5 µM; stronger effect = lower value
Sequence (Q9HBX9 whole entry, looked up): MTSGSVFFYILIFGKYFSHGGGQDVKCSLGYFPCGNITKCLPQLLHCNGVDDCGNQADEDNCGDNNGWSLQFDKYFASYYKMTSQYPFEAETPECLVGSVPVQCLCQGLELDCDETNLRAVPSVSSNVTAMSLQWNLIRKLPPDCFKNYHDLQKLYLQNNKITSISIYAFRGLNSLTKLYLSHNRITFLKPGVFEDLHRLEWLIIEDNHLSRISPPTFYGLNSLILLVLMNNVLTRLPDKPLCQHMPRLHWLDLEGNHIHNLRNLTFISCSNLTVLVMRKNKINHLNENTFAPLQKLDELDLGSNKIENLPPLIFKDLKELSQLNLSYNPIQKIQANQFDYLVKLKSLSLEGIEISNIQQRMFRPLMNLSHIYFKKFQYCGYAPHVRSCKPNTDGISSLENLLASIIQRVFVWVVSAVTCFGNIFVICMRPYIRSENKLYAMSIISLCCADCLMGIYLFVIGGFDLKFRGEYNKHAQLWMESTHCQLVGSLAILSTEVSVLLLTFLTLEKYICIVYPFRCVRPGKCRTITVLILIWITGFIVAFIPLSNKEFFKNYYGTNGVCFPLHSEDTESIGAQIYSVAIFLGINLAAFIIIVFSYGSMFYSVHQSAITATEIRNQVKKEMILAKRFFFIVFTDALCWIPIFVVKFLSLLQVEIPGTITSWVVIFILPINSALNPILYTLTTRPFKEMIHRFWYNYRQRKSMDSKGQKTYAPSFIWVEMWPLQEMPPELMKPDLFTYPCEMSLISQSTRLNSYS
On the % scale 0 is the no-effect control and ±100 the full control effect.

Activity change, negative = inhibition, active:
O=c1cnnc(Nc2ccccc2F)[nH]1 -93.6%
CC(CCCc1ccccc1)NC(=O)c1nn(-c2ccc(Cl)cc2)nc1CO (centres undefined) -85.1%
Cc1ccccc1-n1nnc2c(=O)oc3ccccc3c21 -91.4%
O=c1oc2ccccc2cc1-c1csc(Nc2ccc(O)cc2)n1 -97%
CC(=O)Oc1ccccc1C(=O)Nc1ncc([N+](=O)[O-])s1 -60.7%
C=CS(=O)c1sc(Cl)c(N2CCOCC2)c1[N+](=O)[O-] (centres undefined) -60.3%
O=C(CSc1nccn1C1CCCC1)Nc1cc(C(F)(F)F)ccc1Cl -72.3%
O=C(NNC(=O)c1ccc(-c2ccccc2)cc1)Nc1ccccc1 -86.2%
Cc1cccc(N2CCN(C(=O)c3cnc(N4CCCC4)nc3C)CC2)c1C -77.6%
CC(C)Cn1c(=O)c2ccccc2n2c(CCC(=O)N3CCN(c4cccc(Cl)c4)CC3)nnc12 -87.5%
O=C1/C(=C/c2ccc(F)cc2)SC(=S)N1CCCC(=O)N1CCCCC1CCO (centres undefined) -99.6%

Activity change, negative = inhibition, inactive:
O=C(c1ccc(F)cc1)N1CCCC(c2nc(-c3cccs3)no2)C1 (centres undefined) 2.8%
Cc1nn(-c2ccccc2)c(Cl)c1/C=N/NC(=O)c1nn(C)cc1[N+](=O)[O-] -8.41%
CCCN1CCc2nc(N3CCN(C)CC3)ncc2C1 3.24%
O=C(NCc1cccnc1)c1cn(-c2ccccc2)nc1-c1cccs1 -17.9%
CCOC(=O)c1cnc2c(C)cc(C)cc2c1Nc1ccc(N2CCOCC2)cc1 -5%
COc1cccc(C(=O)NC(=O)Nc2ccc(-c3cc(C(F)(F)F)nn3-c3ccccc3)cc2)c1 -5.11%
Cc1cc(C)c2oc(C(=O)Nc3ccc(S(=O)(=O)N(C)c4ccccc4)cc3)cc(=O)c2c1 -2.14%
CCCN(CCC)CCNC(=O)c1ccc2c(c1)NC(=O)C(CS(=O)(=O)Cc1cccc(Br)c1)N2 (centres undefined) -10.4%
CCOc1ccc(N(CC)S(=O)(=O)N2CCCC(C(=O)NCc3ccc(Cl)cc3)C2)cc1 (centres undefined) -18.5%
Cc1ccc(C2C=C(c3ccc(Cl)cc3)Nc3nc(NC(=O)CCC(=O)O)nn32)cc1 (centres undefined) -0.127%
CSc1ccccc1-c1nnc(NC(=O)c2ccc3c(c2)OCCO3)o1 23.7%
Cc1ccc(-n2nc(CO)c(C(=O)NCCc3ccccc3)n2)cc1 -19.5%
CN1C(=O)c2ccccc2Sc2ccc(NC(=O)Cc3ccc(Cl)cc3)cc21 -36%
Cc1ccc(C2c3[nH]c4ccccc4c3CCN2C(=O)c2cccc(C)c2)cc1 (centres undefined) -10.4%
CCOc1ccc(C(NC(=O)c2cc(OC)c(OC)c(OC)c2)c2cc(Cl)c3cccnc3c2O)cc1 (centres undefined) -12.8%
O=c1cnnc(Nc2ccccc2)[nH]1 9%
O=C(CCl)Nc1cccc(CP(=O)(c2ccccc2)c2ccccc2)c1 -12.2%
COc1ccc(OC)c(CNC(=O)CN2C(=O)CCn3nc(-c4cn(C)c5ccccc45)cc32)c1 -2.73%
CCc1ccc(NC(=O)c2sc3nc4c(cc3c2N)CN(CC)CC4)cc1 -24.5%
CCCc1cc(=O)n2[nH]c(NCc3ccc(CC)cc3)nc2n1 -11.6%
CCOC(=O)c1ccc(NC(=O)c2c(NCc3cccc(OC)c3)sc3c2CCC3)cc1 -35.6%
COc1ccc(CNC(=O)CCn2cccc2)cc1 -6.31%
CCn1cc(C(=O)N2CCN(c3cc(Cl)ccc3C)CC2)c(=O)c2cc(S(=O)(=O)N3CCCC3)ccc21 -1.04%
O=C(COc1ccccc1Cl)Nc1ccc2nc(SCC(=O)N3CCCC3)sc2c1 0.0142%
O=C(COc1ccc(Cl)cc1)N(Cc1ccco1)Cc1ccco1 -34.6%
O=C(N/N=C/c1ccco1)c1csc2c1CCCC2 -11.1%
CCOc1ccc(NS(=O)(=O)c2ccc(N)cc2)nn1 9.63%
CCOc1ccccc1NC(=O)c1ccc2c(c1)CCN2S(=O)(=O)c1ccc(C)cc1 1.03%
COC(=O)CSc1nnc(-c2cccnc2)o1 5.1%
CN1CCc2ccccc2C1Cc1ccccc1NC(=O)c1sc2ccccc2c1Cl (centres undefined) 5.13%
Cc1cc(C)cc(NC(=O)Cn2nc(N3CCN(c4ccccc4)CC3)ccc2=O)c1 -7.03%
Cc1ccc2nc(-c3ccc(O)cc3)c(Nc3ccc4c(c3)OCO4)n2c1 15.3%
CCOC(=O)c1c(NC(=O)CSc2nnc(CNc3ccc(C)cc3C)o2)sc(C)c1C -10.8%
COc1ccc(N2CCN(C(=O)C3CCCN(C(=O)c4cc5sccc5n4C)C3)CC2)cc1 (centres undefined) -23.3%
NCC[C@H](O)C(=O)N[C@@H]1C[C@H](N)[C@@H](O[C@H]2O[C@H](CN)[C@@H](O)[C@H](O)[C@@H]2O)[C@H](O)[C@@H]1O[C@H]1O[C@H](CO)[C@@H](O)[C@H](N)[C@@H]1O -6.65%
c1ccc(CCc2ccccn2)cc1 -14.5%
CCOc1ccc(Nc2ncnc3scc(-c4ccc(OC)cc4)c23)cc1 -16.5%
O=C(Nc1nc2c(s1)CCCC2)c1ccccc1F -33.1%
CCn1c(C)c(C)c2cc(C(=O)NCCc3cc(OC)ccc3OC)ccc21 -30.2%
COc1cccc(/C=C2\SC(=S)N(CCCC(=O)N3CCOCC3)C2=O)c1 9.2%
O=C(N/N=C\c1cc2c(cc1Cl)OCO2)c1ccc(Br)s1 5.05%
CC(=O)c1ccc(NC(=O)CSc2c(C(C)C)cnc3c2c(=O)n(C)c(=O)n3C)cc1 3.09%
CC(Nc1nc(N2CCCC2)nc2ccccc12)c1ccccc1 (centres undefined) -10.3%
CCS(=O)(=O)c1ncc(N(Cc2ccc(F)cc2)Cc2ccco2)c(C(=O)Nc2cc(C)ccc2C)n1 -11.8%
C[N+](C)(CCOc1ccccc1)Cc1cccs1 (tested in a mixture with another compound) 10.6%
CCOC(=O)c1cc(-c2ccccc2)n(-c2cccc(C(=O)Nc3cc(OC)cc(OC)c3)c2)c1C -10.5%
CC(C)c1ccc(OCC(=O)N(Cc2ccc(N(C)C)cc2)C2CCS(=O)(=O)C2)cc1 (centres undefined) -31.5%
Cc1ccc(-n2nc(C)c(/C=N/NC(=O)c3cccs3)c2Cl)cc1 -17.6%
